# In PMC4552634, “A New Set of Chemical Starting Points with Plasmodium falciparum Transmission-Blocking Potential for Antimalarial Drug Discovery” (PLoS ONE, 2015):
# Hit rate of the full screen: of about 13,000 compounds, about 3,200 (25%) showed an effect of 50% or more. The list shows a part of the results.
# Tested on: P. falciparum stage V gametocytes
# Design: BacTiter-Glo ATP luminescence viability of purified stage V gametocytes in 384-well plates, per cent inhibition versus DMSO
# Conditions: 48 h, 5 µM; inhibitor
row,SMILES,% Inhibition [%]
1,O=C(CC1SC(N2N=C(c3cccs3)CC2c2ccccc2)=NC1=O)Nc1ccc(Cl)cc1 (stereo not drawn) [TCMDC-124762],14.18
2,O=C(CCCc1ccccc1)Nc1cccc(N2CCC(N3CCN(c4ccccc4O)CC3)CC2)c1 [TCMDC-124664],-59.43
3,O=C(Nc1ccc2oc(-c3ccc(Cl)cc3Cl)nc2c1)c1ccc([N+](=O)[O-])o1 [TCMDC-123753],49.41
4,CC1(C)N=C(N)N=C(N)N1OCCNCc1ccc(Cl)cc1 [TCMDC-131628],11.83
5,O=C(Nc1cccc(CN2CCCN(Cc3ccc4c(c3)OCO4)CC2)c1)c1ccc(Cl)c(Cl)c1 [TCMDC-141820],-97.11
6,Cn1ncc2ccc(Nc3nccc(-c4ccc5c(c4)c(N)nn5C)n3)cc21 [TCMDC-137049],80.69
7,O=C(Nc1cccc(-c2nn3ccccc3c2-c2ccnc(Nc3ccc(C(=O)N4CCOCC4)cc3)n2)c1)c1c(F)cccc1F [TCMDC-135910],-23.59
8,CCC[C@@H]([C@@H](CC(C)C)C(=O)N[C@@H](CCCNc1nccc(C(F)(F)F)n1)C(=O)Nc1nccs1)N(O)C=O [TCMDC-137458],53.7
9,O=C(Nc1ccc2c(c1)OCO2)c1cc(-c2cccnc2)nc2ccc(Cl)cc12 [TCMDC-125213],-64.78
10,COc1ccccc1CCNc1nc(C)cc(N[C@@H](Cc2ccccc2)C(=O)NCCOc2ccccc2)n1 [TCMDC-134862],100.5
11,COc1ccc(-c2ccc(NC(=O)c3cccc(Cl)c3)cc2)cc1CN1CCCC1 [TCMDC-132525],40.62
12,CN1CCCC1CCNc1ncc2c(-c3ccc(NC(=O)Nc4cc(C(F)(F)F)ccc4F)cc3)nn(C)c2n1 (stereo not drawn) [TCMDC-141584],59.4
13,Cc1cc(N(C)C)nc(Nc2ccc(NC(=O)CCc3ccccc3)cc2)n1 [TCMDC-124721],2.562
14,Cc1cc(NC2CCCC2)nc(Nc2ccccc2F)n1 [TCMDC-133463],-1.86
15,COc1ccc(CN2CCC(CNCCc3ccccc3Cl)CC2)cc1 [TCMDC-141343],21.62
16,CCS(=O)(=O)c1ccc(-c2cnc3[nH]cc(-c4ccc(N)cc4)c3c2)cc1 [TCMDC-132582],93.29
17,CN1CCN(S(=O)(=O)c2cccc(Nc3nccc(N(C)c4ccc5c(c4)nc(NC(=O)c4cccs4)n5C)n3)c2)CC1 [TCMDC-134378],79.98
18,CC(=O)c1c(C)[nH]c(C(=O)Nc2ccc(-c3nc4ccc(C)cc4s3)cc2)c1C [TCMDC-124493],55.35
19,CC(C)NCc1ccc(-c2cccc(CN3CCC(c4ccccc4)CC3)c2)c(C(=O)NCC2CCCCC2)c1 [TCMDC-134701],29.45
20,COC(=O)Cn1c2ccccc2c2c(N)c(C(=O)OC)c(C)nc21 [TCMDC-131562],7.659
21,C=CCN(c1nc(NC)nc(NCc2c(OC)cccc2OC)n1)C1CCCC1 [TCMDC-134844],-44.26
22,COc1ccc(S(=O)(=O)NC2CCN(c3cc(C)nc(Nc4cccc(C#N)c4)n3)CC2)cc1 [TCMDC-134215],11.7
23,CCCCc1cc(=O)oc2cc(C)cc(OCc3ccccc3F)c12 [TCMDC-125642],42.72

row,SMILES,% Inhibition [%]
1,COC(=O)c1ccc(N2CCN(CCCCNC(=O)c3ccc(NC(=O)c4ccc(Cl)cc4)cc3)CC2)c(OC)c1 [TCMDC-138526],7.636
2,CS(=O)(=O)c1ccccc1CNC(=O)c1cccc(-c2ccc(-c3nc4cc(C(F)(F)F)ccc4[nH]3)cc2)c1 [TCMDC-132506],-36.65
3,COCCNCc1ncsc1-c1ccc2c(Nc3cc(O)ccc3C)ccnc2c1 [TCMDC-138465],-33.69
4,CN(CCCN(C)c1cc(NC(=O)c2ccc(F)cc2)ccn1)Cc1cccc(O)c1 [TCMDC-134954],-6.57
5,O=C(CCn1cncn1)N1CCCC(c2[nH]c3ccccc3c2-c2ccncc2)C1 (stereo not drawn) [TCMDC-125377],-42.34
6,Cc1cccc2nc(-c3ccc(-c4cccc(NC(=O)CN5CCN(C)CC5)c4)s3)[nH]c12 [TCMDC-136988],20.22
7,O=[N+]([O-])c1ccccc1/C=N/Nc1ccnc2cc(Cl)ccc12 [TCMDC-123965],-67.83
8,Cc1ccc(OCCCON2C(N)=NC(N)=NC2(C)C)cc1C [TCMDC-131650],7.659
9,CC1CN(Cc2ccc(-c3ccc(-c4nc5cc(F)ccc5[nH]4)cc3)cc2)CC(C)O1.O=C(O)C(F)(F)F (stereo not drawn) [TCMDC-133831],-15.75
10,CN(C)c1ccc(NC(=O)Nc2ccnc3ccc(Br)cc23)cc1 [TCMDC-139326],-66.68
11,O=S(=O)(c1cccc(Br)c1)N1CCCCC(c2ccc(C(F)(F)F)cc2)=N1 [TCMDC-134539],-27.96
12,CC(C)(C)c1ccc(CN2CCC(NC(=O)c3cc(-c4cccc(C(F)(F)F)c4)cs3)C2)cc1 (stereo not drawn) [TCMDC-134475],53.3
13,O=C(/C=C/c1ccc(Cl)c(Cl)c1)NCCCCCN1CCC(NC(=S)Nc2ccc(Cl)c(Cl)c2)CC1 [TCMDC-135903],-7.54
14,CCc1cccc(NC(=O)c2ccc(CN3CCCN(CC4CCCCC4)CC3)cc2)c1 [TCMDC-136399],-29.35
15,Cc1cnc(CN(Cc2ccc(-c3ccc(CNCCc4ccc(S(C)(=O)=O)cc4)cn3)cc2)C(=O)c2ccc([N+](=O)[O-])c(C)c2)cn1 [TCMDC-141520],64.44
16,Cc1ccc(F)c(OCC2CCN(c3ccc(C(=O)NC4CC4)cn3)CC2)c1 [TCMDC-134037],41.12
17,O=C(NOCCCCOc1ccc(Cl)c(Cl)c1)c1ccccc1 [TCMDC-131761],-3.28
18,CCOc1c(CNCCCNc2nc3ccccc3[nH]2)cc(Br)cc1OC [TCMDC-140089],52.36
19,COc1cccc(NC(=O)Nc2cc(-c3ccc4[nH]ncc4c3)cc3c2CNC3=O)c1 [TCMDC-133475],14.15
20,Cn1cnc2c(Nc3ccncc3)nc(-c3ccc4c(c3)OCO4)nc21 [TCMDC-141274],36.93
21,CC1CN(c2cnn(Cc3cccc(NC(=O)Nc4cccc(C(F)(F)F)c4)c3)c(=O)c2Cl)CC(C)N1 (stereo not drawn) [TCMDC-141933],-18.84
22,COCCOc1cc(C)c(C2CCN(CCCCNC(=O)c3ccc(NC(=O)c4ccc(Cl)cc4)cc3)CC2)cc1C [TCMDC-138344],7.769
23,N#Cc1ccc2c(c1)CCN(CCC1CCC(NC(=O)c3cc4ccc(Br)cc4[nH]3)CC1)C2 (stereo not drawn) [TCMDC-139195],-25.15

row,SMILES,% Inhibition [%]
1,COc1ccc(Cn2c(Nc3cccc(C(F)(F)F)c3)nc3cc(C(=O)NC(C)C)cnc32)cc1Cl [TCMDC-138556],8.056
2,CCn1c(-c2nonc2N)nc2cnc(Oc3cccc(NC(=O)c4ccc(OCCN5CCCC5)cc4)c3)cc21 [TCMDC-135776],8.365
3,CCN1CCN(CCCNc2c3ccc(Cl)cc3nc3ccc(OC)cc23)CC1 [TCMDC-137586],86.55
4,Cc1c(S(=O)(=O)Nc2ccc3nccc(N4CC(C)NC(C)C4)c3c2)sc2ccc(Cl)cc12 (stereo not drawn) [TCMDC-139464],2.238
5,CCOc1ccc(CCCON2C(N)=NC(N)=NC2(C)C)cc1 [TCMDC-131754],18.76
6,N#Cc1ccc(NC2(C(=O)N3CCN(c4cccc(Cl)c4)CC3)CC2)c2ccccc12 [TCMDC-136618],-25.2
7,CCCCCCCCNCc1c(O)ccc2ccccc12 [TCMDC-137606],26.15
8,CC(C)CNCc1cccc(-c2ccccc2CNC2CCN(Cc3ccccc3)CC2)c1 [TCMDC-140469],76.18
9,NCCNc1ccc([N+](=O)[O-])cc1C(=O)Nc1cccc(Cl)c1 [TCMDC-123690],33.32
10,O=C(NCCCCN1CCC(c2ccc([N+](=O)[O-])cc2)CC1)c1ccc(NC(=O)c2ccc(Cl)cc2)cc1 [TCMDC-138350],25.02
11,COc1cc(NC(=O)c2sc(-c3ccc(Cl)cc3)cc2NC(=O)c2cccnc2)ccc1OCCN1CCCC1 [TCMDC-135397],125.5
12,COc1cccc(-c2csc(C(=O)NC3CCCCN(Cc4ccc(C(C)(C)C)cc4)C3)c2)c1 (stereo not drawn) [TCMDC-134469],-86.38
13,CCNc1cc(C(=O)N[C@@H](Cc2ccccc2)[C@H](O)CNC2(CCC(C)C)CC2)cc(N2CCCCS2(=O)=O)c1 [TCMDC-135245],4.245
14,O=C(c1ccc([N+](=O)[O-])o1)N1CCC(c2cn(Cc3cccc(F)c3)c3ccccc23)CC1 [TCMDC-124804],44.33
15,COc1ccc2ncc(F)c([C@@H](O)CN3CCC(NCc4cc5c(cn4)OCS5)CC3)c2c1 [TCMDC-135862],14.45
16,N#Cc1ccc(C(=O)Nc2cc(-c3cccc(O)c3)cc3[nH]ncc23)cc1 [TCMDC-134118],16.86
17,NC(=Nc1nc(-c2ccccn2)cc2ccccc12)c1cccc(Cl)c1 [TCMDC-123745],62.24
18,COc1ccc(NC(=O)Nc2cccc(-c3cccc(-c4nc5ccc(F)cc5[nH]4)c3)c2)cc1 [TCMDC-133249],-8.23
19,O=C(/C=C/c1ccc(Cl)c(Cl)c1)NC1CCC(CN2CCC(c3cc4ccccc4[nH]3)CC2)CC1 (stereo not drawn) [TCMDC-140236],9.147
20,CN1CCN(CCCN(Cc2csc(-c3ccc(CNCc4ccccc4)cc3)n2)C(=O)Nc2cc(Cl)cc(Cl)c2)CC1 [TCMDC-141795],32.67
21,C=CCn1c(SCC(=O)Nc2cc(Cl)ccc2Cl)nc2sc(C)cc2c1=O [TCMDC-124996],8.476
22,Cc1cc(N[C@@H](CC(C)C)C(=O)Nc2ccccc2)nc(NCC2CCCCC2)n1 [TCMDC-134921],-51.59
23,COc1cccc(OC)c1-c1ccccc1NC(=O)N1CCCc2cc(C)ccc21 [TCMDC-136199],-20.26
